Molecules are shown by their SMILES. Inconclusive results are not listed. The source made the active and inactive calls. The call rests on the fitted dose curve; in most records, active means well fitted inhibition curve with a large enough effect; inconclusive means small, poorly fitted or top-dose-only effect; inactive means flat fitted curve, though single readings scatter.

Sequence of Ubiquitin carboxyl-terminal hydrolase 1 (Homo sapiens) (O94782 whole entry, looked up): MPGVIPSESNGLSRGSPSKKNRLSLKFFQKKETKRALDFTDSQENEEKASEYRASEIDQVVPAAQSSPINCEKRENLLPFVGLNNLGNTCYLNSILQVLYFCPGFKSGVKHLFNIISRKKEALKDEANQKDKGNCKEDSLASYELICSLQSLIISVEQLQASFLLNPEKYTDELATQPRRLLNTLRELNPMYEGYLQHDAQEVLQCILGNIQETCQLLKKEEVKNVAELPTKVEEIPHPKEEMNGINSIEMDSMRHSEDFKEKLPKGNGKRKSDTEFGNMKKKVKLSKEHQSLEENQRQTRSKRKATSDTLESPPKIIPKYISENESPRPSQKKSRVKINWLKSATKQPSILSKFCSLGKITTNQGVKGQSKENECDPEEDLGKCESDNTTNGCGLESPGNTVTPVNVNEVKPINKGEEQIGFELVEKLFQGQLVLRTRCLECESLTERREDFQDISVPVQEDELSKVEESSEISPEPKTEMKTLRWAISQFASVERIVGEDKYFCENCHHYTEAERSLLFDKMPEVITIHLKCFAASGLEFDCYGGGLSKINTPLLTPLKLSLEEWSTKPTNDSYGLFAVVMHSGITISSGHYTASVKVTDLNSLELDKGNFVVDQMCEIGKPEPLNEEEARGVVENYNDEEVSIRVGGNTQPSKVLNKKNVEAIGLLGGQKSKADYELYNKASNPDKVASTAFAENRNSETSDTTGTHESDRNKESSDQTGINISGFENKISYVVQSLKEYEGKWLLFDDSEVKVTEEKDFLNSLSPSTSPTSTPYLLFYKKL

This assay addresses Ubiquitin carboxyl-terminal hydrolase 1 (Homo sapiens) (UniProt O94782). Nature of the assay: Inhibitors of USP1/UAF1: SAR in Primary Assay. The conditions noted are these: Recombinant USP1/UAF1, Ub-Rhodamine cleavage fluorescence; series mostly up to 57.1 µM. The text has this:
Deubiquitinating enzymes (DUBs) are a class of enzymes that can cleave isopeptide bond formed between the C-terminal carboxylate of ubiquitin and a lysine side-chain amino group on the target protein. Among them, ubiquitin specific proteases (USPs) constitute the largest DUB family. Human USPs are emerging as promising targets for pharmacological intervention because of their connection to a number of human diseases, including prostate, colon and breast cancer (1, 2), pediatric acute lymphoblastic leukemia (3), and familial cylindromatosis (4). The advantage of inhibiting USPs lies in the potential specificity of therapeutic intervention that can lead to better efficacy and reduce nonspecific side effects. In a collaboration between the University of Delaware and the NIH Chemical Genomics Center, a high-throughput screen assay was developed to screen for USP1/UAF1 inhibitors (5). This assay was used to test the analogs that were synthesized based on SAR around the original hit. NIH Chemical Genomics Center [NCGC] NIH Molecular Libraries Probe Centers Network [MLPCN] MLPCN Grant: DA030552-01 Assay Submitter (PI): Zhihao Zhuang, University of Delaware 1. Priolo, C., et al. (2006) The isopeptidase USP2a protects human prostate cancer from apoptosis. Cancer Res 66, 8625-8632 2. Popov, N., et al. (2007) The ubiquitin-specific protease USP28 is required for MYC stability. Nat Cell Biol 9, 765-774 3. De Pitta, C., et al. (2005) A leukemia-enriched cDNA microarray platform identifies new transcripts with relevance to the biology of pediatric acute lymphoblastic leukemia. Haematologica 90, 890-898 4. Kovalenko, A., et al. (2003) The tumour suppressor CYLD negatively regulates NF-kappaB signalling by deubiquitination. Nature 424, 801-805 5. Chen, J., et al. (2011) Selective and cell-active inhibitors of the USP1/ UAF1 deubiquitinase complex reverse cisplatin resistance in non-small cell lung cancer cells. Chem Bio 18(11):1390-400.
3 microliters of reagents (buffer in columns 3 and 4 as negative control and 1nM USP1/UAF1 complex in columns 1, 2, and 5-48) are dispensed into Greiner black solid bottom 1536-well assay plates. Compounds are then transferred via Kalypsys pin tool equipped with 1536-pin array (10nl slotted pins, V&P Scientific, San Diego, CA). Following an incubation step of 15 min at room temperature, 1ul of Ub-Rho substrate (150nM final concentration) is added to initiate the reaction. The plates are immediately centrifuged at 1000 rpm for 15 seconds, and subsequently transferred to a ViewLux high-throughput CCD imager (PerkinElmer) wherein kinetic measurements of fluorescence are acquired using 480 nm excitation/540 nm emission filter set (6 reads every 60 seconds, see Table 1). All reagents are diluted in an assay buffer consisting of 50mM HEPES (pH 7.8), 0.5mM EDTA, 0.1 mg/ml BSA, 1mM TCEP, and 0.01% Tween-20.
Regarding `Cc1cnc(-c2ccccc2C2COC2)nc1NCc1ccc(-n2ccnn2)cc1`, the Potency entry is “inactive”.

For the molecule `FC(F)(F)c1ccccc1-c1nc(NCC2CCN(c3cccnc3)CC2)c2ccccc2n1`, the Potency was 607 nM (active).

With `FC(F)(F)c1ccccc1-c1nc(NCc2ccc(C3CCCCC3)cc2)c2ccccc2n1`, the Potency is 6810 nM (active).

Regarding `CC(C)c1ccccc1-c1nc(NCc2ccc(-c3cccnc3)cc2)c2occc2n1`, the Potency is 152 nM (active).

Consider `Cc1ccc(-c2ccc(CNc3nc(-c4ccccc4C(C)C)nc4ccsc34)cc2)cn1`, for which the Potency was 96.1 nM (active).

As for `CC(C)c1ccccc1-c1ncc(F)c(NCc2ccc(-c3cccnc3)cc2)n1`, the Potency is 60.7 nM (active).

Take `Cc1cnc(-c2ccccc2CO)nc1NCc1ccc(-c2cccnc2)cc1`: the Potency was 8570 nM (active).

Regarding `Cc1cnc(-c2ccccc2OC(C)C)nc1NCc1ccc(-n2ccnn2)cc1`, the Potency is 429 nM (active).

For the molecule `CC(C)c1ccccc1-c1ncc(F)c(NC(C)(C)c2ccc(-c3cccnc3)cc2)n1`, the Potency was 192 nM (active).

`CC(C)c1ccccc1-c1ncc(N(C)C)c(NCc2ccc(-c3cccnc3)cc2)n1`: the Potency was 152 nM (active).

Take `CC(C)c1ccccc1-c1nc2c(c(NCc3ccc(-c4cccnc4)cc3)n1)CNC2`: the Potency is 1520 nM (active).

In the case of `Cc1cc(NCc2ccc(-c3cccnc3)cc2)nc(-c2ccccc2C(C)C)n1`, the Potency was 482 nM (active).

Take `CC(C)c1ccccc1-c1nc(NCc2ccc(-c3cccnc3)cc2)c2[nH]cnc2n1`: the Potency was 121 nM (active).

For the molecule `Cc1cnc(-c2ccccc2C(C)C)nc1NCc1ccc(C#N)cc1`, the Potency was 482 nM (active).

For the molecule `FC(F)(F)c1ccccc1-c1nc(NCc2ccc(-c3cncnc3)cc2)c2ccccc2n1`, the Potency was 1920 nM (active).

In the case of `Fc1cc(Cl)cc(-c2ccc(CNc3nc(-c4ccccc4C(F)(F)F)nc4ccccc34)cc2)c1`, the Potency was 2410 nM (active).

With `CSc1cnc(-c2ccccc2C(C)C)nc1NCc1ccc(-c2cccnc2)cc1`, the Potency is 85.7 nM (active).

Regarding `Fc1cnc(-c2ccccc2C(F)F)nc1NCC1CCN(c2cnccn2)CC1`, the Potency was 2410 nM (active).

Regarding `O=[N+]([O-])c1ccccc1-c1nc(NCc2ccc(-c3cccnc3)cc2)c2ccccc2n1`, the Potency is 4290 nM (active).

With `COc1ccccc1-c1ncc(C)c(NCc2ccc(-c3cccnc3)cc2)n1`, the Potency is 764 nM (active).

Consider `CC(C)c1ccccc1-c1nc(NCc2ccc(-c3cccnc3)cc2)c2ccccc2n1`, for which the Potency is 152 nM (active).

For `CC(C)(Sc1ccc(CCN(CCCCC2CCCCC2)C(=O)NC2CCCCC2)cc1)C(=O)O`, the Potency was 24100 nM (active).

Consider `Cc1nc(-c2ccccc2C(C)C)nc(NCc2ccc(-c3cccnc3)cc2)c1C`, for which the Potency is 136 nM (active).

Take `Cc1cnc(-c2ccccc2C(C)C)nc1NC(C)c1ccc(-c2cccnc2)cc1` (stereo not given): the Potency was 136 nM (active).

For `Clc1ccccc1-c1nc(NCc2ccc(-c3cccnc3)cc2)c2ccccc2n1`, the Potency was 857 nM (active).

Take `Cc1cnc(-c2ccccc2C(C)O)nc1NCC1CCN(c2cccnc2)CC1` (stereo not given): the Potency is 2410 nM (active).

For the molecule `FC(F)(F)c1cc(-c2ccc(CNc3nc(-c4ccncc4)nc4ccccc34)cc2)ccn1`, the Potency was 19200 nM (active).

Consider `Fc1cnc(-c2ccccc2C(F)F)nc1NCc1ccc(-c2cccnc2)cc1`, for which the Potency was 1210 nM (active).

For the molecule `Cc1ccc(-c2ccc(CN(C)c3nc(-c4ccccc4C(C)C)ncc3C)cc2)cn1`, the Potency was 541 nM (active).

As for `Cc1cnc(-c2ccccc2C(C)C)nc1NCC1CCN(c2cnccn2)CC1`, the Potency is 121 nM (active).

On to `FC(F)(F)c1ccccc1-c1nc(NCc2ccc(-c3cccnc3)cc2)c2[nH]cnc2n1`, for which the Potency is 607 nM (active).

Take `Cc1ccc(-c2ccc(CNc3nc(-c4ccccc4C(C)C)ncc3F)cc2)cn1`: the Potency is 76.4 nM (active).

Consider `Cc1ccc(-c2ccc(CNc3nc(-c4ccccc4C(C)C)ncc3C)cc2)cn1`, for which the Potency was 42.9 nM (active).

On to `Cc1cnc(-c2ccccc2C(C)O)nc1NCc1ccc(-c2cccnc2)cc1` (stereo not given), for which the Potency is 1360 nM (active).

Turning to `Cc1cnc(-c2ccccc2C(C)C)nc1NCC1CCN(c2cccnc2)CC1`, the Potency is 48.2 nM (active).

As for `CC(C)c1ccccc1-c1ncc(F)c(NC(C)(C)c2ccc(-n3ccnn3)cc2)n1`, the Potency is 4820 nM (active).

With `N#Cc1ccc(-c2nc(NCc3ccc(-c4ccnc(C(F)(F)F)c4)cc3)c3ccccc3n2)cc1`, the Potency entry is “inactive”.

Consider `Cc1cnc(-c2ccccc2N(C)C)nc1NCc1ccc(-c2cccnc2)cc1`, for which the Potency is 429 nM (active).

As to `CN(Cc1ccc(-c2ccccc2)cc1)c1nc(-c2ccccc2C(F)(F)F)nc2ccccc12`, the Potency is 4290 nM (active).

For the molecule `CSc1ccccc1-c1ncc(C)c(NCc2ccc(-c3cccnc3)cc2)n1`, the Potency was 541 nM (active).

These data come from PubChem BioAssay AID651605 (National Center for Advancing Translational Sciences (NCATS), 2012).
